The values below come from PubChem BioAssay AID1946 (Johns Hopkins Ion Channel Center, 2009).

SMILES strings stand for the structures. Out of some 2,400 compounds screened, about 180 (7.5%) were called active.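 How the source made its calls: active means readout below zero, meaning a drop past 3 SD under the dofetilide-free negative control mean; inactive means the rest.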 The full list was thinned out, with actives kept by preference.

Potassium voltage-gated channel subfamily KQT member 2 (Rattus norvegicus), sequence (O88943 whole entry, looked up): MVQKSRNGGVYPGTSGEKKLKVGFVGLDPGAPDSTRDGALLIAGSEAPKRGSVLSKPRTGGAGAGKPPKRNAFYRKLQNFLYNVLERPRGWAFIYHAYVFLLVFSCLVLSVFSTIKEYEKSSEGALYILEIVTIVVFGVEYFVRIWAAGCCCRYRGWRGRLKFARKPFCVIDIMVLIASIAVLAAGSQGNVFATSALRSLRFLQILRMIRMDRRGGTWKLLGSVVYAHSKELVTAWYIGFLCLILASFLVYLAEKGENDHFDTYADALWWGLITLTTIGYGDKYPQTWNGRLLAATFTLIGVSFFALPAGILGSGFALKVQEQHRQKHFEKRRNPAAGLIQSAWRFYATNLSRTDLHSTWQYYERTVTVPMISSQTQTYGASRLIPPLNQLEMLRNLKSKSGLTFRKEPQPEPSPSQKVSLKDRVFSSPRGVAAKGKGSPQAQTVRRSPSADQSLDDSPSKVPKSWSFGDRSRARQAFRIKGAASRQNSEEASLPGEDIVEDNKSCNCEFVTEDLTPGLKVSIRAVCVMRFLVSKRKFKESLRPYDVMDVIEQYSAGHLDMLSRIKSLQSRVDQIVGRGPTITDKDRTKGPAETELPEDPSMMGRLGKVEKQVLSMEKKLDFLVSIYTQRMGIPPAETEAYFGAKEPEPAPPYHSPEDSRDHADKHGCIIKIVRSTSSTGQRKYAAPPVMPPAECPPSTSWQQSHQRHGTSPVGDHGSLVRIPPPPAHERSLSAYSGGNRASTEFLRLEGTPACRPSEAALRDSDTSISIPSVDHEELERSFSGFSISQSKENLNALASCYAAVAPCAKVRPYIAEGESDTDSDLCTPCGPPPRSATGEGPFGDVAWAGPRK

The experiment concerns the target Potassium voltage-gated channel subfamily KQT member 2 (Rattus norvegicus) (UniProt O88943). As to the kind of experiment: rat KCNQ2 channel inhibition by compounds alone, confirmation, counter-screen for hERG block protector project, cell-based, CHO, FluxOR thallium flux (AID 1946). The following applies: CHO-KCNQ2 cells, FluxOR thallium flux fluorescence; at 10 µM; stronger effect = lower value; zero marks the 3-SD hit cutoff. (Counterscreens check selectivity or assay interference.)
With `CCCN(Cc1ccccc1)C(=S)NC(=O)c1ccccc1[N+](=O)[O-]`, the activity change vs negative control is 120% (inactive). `COc1cc(NC(=O)c2ccccc2)c(OC)cc1NC(=O)Cc1ccc(Br)cc1`: the activity change vs negative control is 26.8% (inactive). On to `CCOC(=O)c1cnn(-c2nc(SC)nc3sc4c(c23)CCCC4)c1N`, for which the activity change vs negative control was 5.9% (inactive). In the case of `CCOC(=O)C(=CNc1ccc(N2CCOCC2)cc1)C(=O)OCC`, the activity change vs negative control was 29.7% (inactive). As to `O=C1c2ccccc2NC(c2ccc(Br)s2)N1O` (configuration not stated), the activity change vs negative control is 92.4% (inactive). As to `Oc1ccc(N2CCN(C(c3cccnc3)c3nnnn3Cc3ccccc3)CC2)cc1` (configuration not stated), the activity change vs negative control was 19.3% (inactive). Take `Cc1sc2nc(CN3CCOCC3)[nH]c(=S)c2c1C`: the activity change vs negative control was 108% (inactive). Consider `COc1ccc(C(=O)NC(=S)N2CCC(C)CC2)cc1Br`, for which the activity change vs negative control is 74.7% (inactive). For `Cc1ccc(/C=N/Nc2ccc(C(=O)O)cc2)o1`, the activity change vs negative control is 5.5% (inactive). In the case of `Cc1ccc(C(=O)NC(=S)N(C)Cc2ccccc2)cc1`, the activity change vs negative control was 28.6% (inactive). With `O=C(c1csc(Nc2ccccc2Cl)n1)N1CCCC1`, the activity change vs negative control was 0% (inactive). Consider `Cc1cc([N+](=O)[O-])ccc1-c1ccc(C2Nc3ccccc3C(=O)N2O)o1` (configuration not stated), for which the activity change vs negative control was 24.1% (inactive). In the case of `Cc1ccc(C(=O)NNC(=S)NC(=O)c2ccc(Cl)cc2)cc1`, the activity change vs negative control was 0.8% (inactive).

With `CCC(=O)Nc1nnc(-c2ccccn2)o1`, the activity change vs negative control is -0.7% (active). For `C=CCn1c(SCC(N)=O)nc2scc(-c3ccc(C)o3)c2c1=O`, the activity change vs negative control was 33% (inactive). Take `CC(C)C(=O)Nc1cccc(C(=O)Nc2ccccc2C(=O)O)c1`: the activity change vs negative control was 13.7% (inactive). For the molecule `CSc1ccccc1-n1nnnc1SCC(=O)Nc1cc(C)ccc1C`, the activity change vs negative control was 2.3% (inactive). `O=C(Nc1ccc(Cl)c(-c2nc3ccccc3[nH]2)c1)c1cccnc1`: the activity change vs negative control was -19.3% (active). The same measure for `Cc1cc(C)n(-c2nc3sc4c(c3c(=O)[nH]2)CCCC4)n1`: 28% (inactive). For the molecule `CC(C)Cn1c(=S)[nH]c2cc(Cl)ccc21`, the activity change vs negative control is 21% (inactive). Turning to `CN1CCN(S(=O)(=O)c2cccc(S(=O)(=O)c3ccc(Cl)cc3)c2)CC1`, the activity change vs negative control is 13.6% (inactive). Consider `O=C(NC(=S)Nc1nc2ccc(F)cc2s1)c1ccco1`, for which the activity change vs negative control was 82.7% (inactive). With `O=C(CCCOc1ccc(Cl)cc1Cl)Nc1ccccc1C(=O)O`, the activity change vs negative control is -11.5% (active). Take `C=CCN(CC=C)C(=S)NC(=O)Cc1cccc2ccccc12`: the activity change vs negative control is 25.1% (inactive). As for `Cc1cc(C)cc(NC(=O)CSc2nnc(CN3CCOCC3)n2C)c1`, the activity change vs negative control was 48.6% (inactive). For the molecule `O=C(C1CCN(S(=O)(=O)c2cc(Cl)ccc2Cl)CC1)N1CCOCC1`, the activity change vs negative control is 1.9% (inactive). In the case of `OC(CCN1CCOCC1)c1ccccc1` (configuration not stated), the activity change vs negative control is -2.1% (active). With `CN(CC(=O)Nc1ccc(Cl)cc1)C(=O)c1cccc(S(=O)(=O)NCc2ccccc2)c1`, the activity change vs negative control was -2.7% (active). The same measure for `Cc1cc(F)c(F)c(C(=O)N2CCOCC2)c1`: 7.3% (inactive). As to `O=C(COc1ccccc1Cl)NC(=S)Nc1ccccc1N1CCCC1`, the activity change vs negative control was 6.2% (inactive). `Cc1ccc(C)n1-n1c(C)nc2scc(-c3ccccc3)c2c1=O`: the activity change vs negative control is -3.2% (active). `Cn1c(=S)[nH]c2scc(-c3cccs3)c2c1=O`: the activity change vs negative control was 93.4% (inactive). The same measure for `Cn1ncc2c(O/N=C(\N)c3ccc(C(F)(F)F)cc3)ncnc21`: 7.4% (inactive). As for `O=C(NC(=S)NCCc1ccc(Cl)cc1)c1ccco1`, the activity change vs negative control is 23.7% (inactive). On to `O=C(NC(=S)N1CCCC1)c1ccc(Cl)cc1`, for which the activity change vs negative control is 26.1% (inactive).

Consider `Cc1ccccc1NC(=O)CN1C(=O)S/C(=C\c2ccc(-c3cc(C(=O)O)ccc3C)o2)C1=O`, for which the activity change vs negative control was 10.7% (inactive). As to `CC(C)Oc1cccc(C(=O)N2CCCC2)c1`, the activity change vs negative control was 9.7% (inactive). Turning to `CC(=O)Nc1ccccc1C(=O)C(=O)Nc1ccc(Cl)cc1`, the activity change vs negative control was 5.3% (inactive).

As to `O=C(Nc1nc(=S)ss1)c1ccc(Cl)cc1Cl`, the activity change vs negative control was 122% (inactive). Consider `Cc1cccc(NC(=O)C(=O)NNC(=O)c2ccc(C(C)(C)C)cc2)c1`, for which the activity change vs negative control was 134% (inactive).

For the molecule `COc1cccc(C(=O)NNC(=O)C(=O)Nc2cccc(Cl)c2C)c1`, the activity change vs negative control is 83.6% (inactive).

As for `CCC(c1nnc(SCC(=O)NCCc2ccc(Cl)cc2Cl)o1)N(C)C` (configuration not stated), the activity change vs negative control is -0.1% (active).

Take `Cc1cc(C)n(-c2nc(NCCCN(C)C)c3c4c(sc3n2)CCCC4)n1`: the activity change vs negative control was -1.4% (active).

Regarding `Nc1nc(O)c(N=Nc2ccc(S(N)(=O)=O)cc2)c(=O)[nH]1`, the activity change vs negative control was -2% (active). With `Oc1c(Br)cc(Br)cc1C=Nc1cccc2ncccc12`, the activity change vs negative control was 52.3% (inactive).

As to `O=C(NC(=S)NCc1ccccc1)c1cccs1`, the activity change vs negative control was 36.9% (inactive). For the molecule `COc1cccc2sc(Nc3nc(-c4ccccn4)cs3)nc12`, the activity change vs negative control is 34.8% (inactive). The same measure for `COc1ccc(CCNC(=O)c2ccc3c(c2)OCO3)cc1`: 5% (inactive). In the case of `O=C(COc1ccccc1)Nc1ccc(S(=O)(=O)Nc2ccccn2)cc1`, the activity change vs negative control is 0.2% (inactive). For `N#Cc1ccc(-c2ccc(OCC(=O)Nc3cccnc3)cc2)cc1`, the activity change vs negative control is 13.9% (inactive).

As for `CC(C)CCNC(=O)CCc1nnc(Cc2c[nH]c3ccccc23)o1`, the activity change vs negative control was -0.6% (active). Take `COc1ccc(S(=O)(=O)N2CCCC(C(=O)Nc3ccc(OC)c(OC)c3)C2)cc1` (configuration not stated): the activity change vs negative control is 5.6% (inactive).

For the molecule `CC1CCCCC1NC(=S)NC(=O)c1cccs1` (configuration not stated), the activity change vs negative control is 49.2% (inactive).

In the case of `CC(/C=C1\SC(=S)N(NS(=O)(=O)c2ccccc2)C1=O)=C\c1ccccc1`, the activity change vs negative control is 47.5% (inactive). Consider `Fc1ccc(N2CCN(c3ccc4c(C(F)(F)F)cc(C(F)(F)F)nc4n3)CC2)cc1`, for which the activity change vs negative control was -5.3% (active). Regarding `COc1cc(C(=O)Nc2ccc(O)cc2C(=O)O)ccc1OC(C)=O`, the activity change vs negative control is 3.8% (inactive).

Take `CCOc1ccc(S(=O)(=O)N2CCN(Cc3ccc4c(c3)OCO4)CC2)cc1C`: the activity change vs negative control was -5.7% (active). In the case of `COC(=O)c1ccc(NC(=O)COC(=O)C2CC(=O)N(Cc3ccccc3)C2)cc1` (configuration not stated), the activity change vs negative control was -5.2% (active).

`CC(C)OC(=O)c1c(NS(=O)(=O)c2ccccc2)sc2c1CCCC2`: the activity change vs negative control was 31% (inactive). The same measure for `O=C(NC(=S)Nc1ccccn1)c1cc(-c2ccccc2)nc2ccccc12`: 19.4% (inactive); for `O=C(Nn1cnnc1)c1ccncc1`: 12.7% (inactive); for `CC(NC(=O)c1ccc(F)cc1)c1ccc2c(c1)CCCC2` (configuration not stated): 55.5% (inactive). Turning to `CCCCOc1ccc(-c2c(C#N)c(N)[nH]c(=S)c2C#N)cc1`, the activity change vs negative control was 21.3% (inactive). Turning to `Cc1[nH]c(-c2ccccn2)nc(=S)c1Cl`, the activity change vs negative control was 107% (inactive). `Cc1ccccc1C(=O)NNC(=O)C(=O)Nc1cccc(Cl)c1C`: the activity change vs negative control was 40.7% (inactive).

Regarding `COC(=O)c1sc(NC(=S)NC(=O)c2ccccc2C)nc1C`, the activity change vs negative control is 41% (inactive). `Cc1ccnc(SCCn2c(N3CC(C)OC(C)C3)nc3c2c(=O)n(C)c(=O)n3C)n1` (configuration not stated): the activity change vs negative control was -2% (active). As to `C=CCn1c(O)c(N=NC(=S)Nc2ccccc2F)c2cc(S(=O)(=O)N3CCOCC3)ccc21`, the activity change vs negative control was -2.3% (active).

As for `CCOC(=O)C1=NN(C(=O)c2ccccc2)C(O)(c2ccc(C)cc2)C1` (configuration not stated), the activity change vs negative control is 32% (inactive).

As to `Cc1nc(-c2ccccc2)cn(O)c1=O`, the activity change vs negative control was 20.4% (inactive). On to `Cc1ccc(-c2nc(N)s[n+]2-c2ccccc2)cc1`, for which the activity change vs negative control is 42.6% (inactive).

For `COc1ccc(C(=O)NCC(=O)OCn2nnc3ccccc3c2=O)cc1OC`, the activity change vs negative control is 5.4% (inactive). Consider `O=C(NC(=S)NCCC1=CCCCC1)c1ccc(Br)o1`, for which the activity change vs negative control is 26.5% (inactive). Regarding `Cc1ccc(/C(O)=C2\C(=O)C(=O)N(Cc3cccnc3)C2c2ccccc2[N+](=O)[O-])cc1` (configuration not stated), the activity change vs negative control is -1.5% (active).

In the case of `Cc1ccc(C(=O)NC(=S)N(C)C2CCCCC2)cc1Br`, the activity change vs negative control is 17.4% (inactive).

As to `CCC1=NN(C(=O)c2ccc(Cl)cc2)C(O)(c2ccc(C)cc2)C1` (configuration not stated), the activity change vs negative control was 11.1% (inactive). Take `O=C(NC(=S)Nc1ccc(C(F)(F)F)cc1)c1csnn1`: the activity change vs negative control was 110% (inactive). For the molecule `CCN(CC)c1ccc(NC(=S)NC(=O)c2ccco2)cc1`, the activity change vs negative control was 67.2% (inactive). On to `CC1CCN(C(=S)NC(=O)c2cccs2)CC1`, for which the activity change vs negative control is 23.7% (inactive). In the case of `Cc1c(C(=O)NNC(=O)c2ccncc2)oc2ccc(Br)cc12`, the activity change vs negative control was -1.5% (active). On to `CC(C)(C)c1ccc(C(=O)NC(=S)N2CCCCCC2)cc1`, for which the activity change vs negative control was 40.6% (inactive).

Consider `Cc1cccc(C(=O)NC(=S)N2CCc3ccccc3C2)c1`, for which the activity change vs negative control was 50.3% (inactive).

As to `CN1N=C(C(=O)N2CCc3c([nH]c4ccccc34)C2c2c(F)cccc2Cl)CCC1=O` (configuration not stated), the activity change vs negative control was 0.6% (inactive). The same measure for `Cc1nn(Cc2ccccc2)c2c1C(c1cccnc1)C(C#N)=C(N)O2` (configuration not stated): 12.9% (inactive); for `NC(=O)CSc1nc2ccccc2c(=O)n1CCc1ccccc1`: 7.8% (inactive); for `Cc1cc(C)nc(NS(=O)(=O)c2ccc(NC(=O)Cc3ccccc3)cc2)n1`: 12.6% (inactive). The same measure for `O=C(NCc1cccs1)C1CCC(CNS(=O)(=O)c2cccs2)CC1` (configuration not stated): -0.3% (active). The same measure for `COc1ccc(/C=C2\SC(=N)N(c3nccs3)C2=O)cc1OC`: 6.8% (inactive); for `Nn1c(SCC(=O)Nc2ccccc2F)nnc1C1CCCCC1`: 10.9% (inactive); for `Cn1c(O)c(N=Nc2nc(-c3ccccc3)cs2)c2ccccc21`: 90.8% (inactive). Turning to `CC(Oc1ccc(Br)cc1Br)C(=O)Nc1cccnc1` (configuration not stated), the activity change vs negative control was 7.4% (inactive).

In the case of `O=c1c(-c2ccccc2)nc(-c2ccccc2)cn1O`, the activity change vs negative control was 88.1% (inactive). `CS(=O)(=O)N(CCc1ccccc1)CC(=O)N1CCN(c2ccc(F)cc2)CC1`: the activity change vs negative control is 1.7% (inactive). The same measure for `CCOC(=O)Cc1csc(NC(=S)NC(=O)c2ccccc2C)n1`: 26.3% (inactive). As for `COCCn1c(SCC(=O)Nc2cc(C)cc(C)c2)nc2ccccc2c1=O`, the activity change vs negative control was 12% (inactive).

Turning to `Oc1c(Cl)cc(Cl)cc1/C=N/c1ncn[nH]1`, the activity change vs negative control is 53.4% (inactive). For `COc1cccc(NC(=O)c2nn(-c3ccc(OC)cc3OC)c(=O)c3ccccc23)c1`, the activity change vs negative control is 15.7% (inactive).
